Where “and” joins values, the source holds several entries; their conditions need not be identical. Equal values may be shown once. Records with an inconclusive call do not appear. A call without a number means that no potency is given here. Unmarked numbers belong to inactive results. Calls of active or inactive are those of the source. Calls follow the shape of the dose curve; as a rule, active = well fitted curve in the direction sought with a large enough effect; inconclusive = small, poorly fitted or top-dose-only effect, or another doubt; inactive = no such curve, though single readings can be large; an effect the other way counts as inactive or inconclusive.
Tests used:
[1] = target: Cellular tumor antigen p53 (Homo sapiens) (UniProt P04637); experiment: Primary qHTS for small molecule compounds that upregulate eGFP-tagged delta133p53alpha (in N-terminal) cells. (AID 2060322); conditions: NCI-H358 eGFP-delta133p53alpha fluorescence, 24 h; activation: hits give high values; also: series mostly up to about 56 µM; nearly all actives have a fitted effect of over 75% in size
Cellular tumor antigen p53 (Homo sapiens), sequence (P04637 whole entry, looked up): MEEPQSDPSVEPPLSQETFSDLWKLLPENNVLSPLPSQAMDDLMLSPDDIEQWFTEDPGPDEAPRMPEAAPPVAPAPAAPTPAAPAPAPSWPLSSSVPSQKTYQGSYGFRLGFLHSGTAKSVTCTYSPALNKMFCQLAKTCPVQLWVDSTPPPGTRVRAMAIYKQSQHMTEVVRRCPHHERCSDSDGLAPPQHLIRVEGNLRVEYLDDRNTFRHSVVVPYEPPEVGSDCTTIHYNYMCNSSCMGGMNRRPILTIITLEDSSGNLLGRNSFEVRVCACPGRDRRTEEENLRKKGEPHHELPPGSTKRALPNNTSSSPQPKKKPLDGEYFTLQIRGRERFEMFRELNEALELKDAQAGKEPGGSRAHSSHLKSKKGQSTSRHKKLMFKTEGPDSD
How it was run: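 NCI-H358 cells pre-induced 24 h with 10 ng/ml doxycycline to express N-terminal eGFP-delta133p53alpha, then dosed 24 h at 37C without doxycycline; fixed, Hoechst-stained, GFP intensity by laser scanning cytometry, normalized to DMSO (0%) and 57.5 uM 5-azacytidine (100%).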

[2] = target: Aldehyde dehydrogenase, mitochondrial (Homo sapiens) (UniProt P05091); experiment: qHTS for Inhibitors of the Aldehyde Dehydrogenase Family (ALDH2) Primary screen (AID 2061308); also: nearly all actives have a fitted effect of over 55% in size
[3] = target: Retinaldehyde dehydrogenase 3 (Homo sapiens) (UniProt P47895); experiment: qHTS for Inhibitors of the Aldehyde Dehydrogenase Family (ALDH1A3) Validation screen (AID 2061312); also: nearly all actives have a fitted effect of over 45% in size
[4] = target: Retinaldehyde dehydrogenase 3 (Homo sapiens) (UniProt P47895); experiment: qHTS for Inhibitors of the Aldehyde Dehydrogenase Family (ALDH1A3) Primary screen (AID 2061315)
[5] = BET inhibitor-based combinations targeting novel dependencies in MECOM-rearranged (r) AML: SET-2 cell line (AID 2202231); conditions: SET-2 AML cells viability, CellTiter-Glo luminescence, 48 h; viability: hits give low values, concentration not given here; also: nearly all actives have a fitted effect of over 35% in size; also: potency is read from the fitted curve at half-maximal effect
How it was run: (§1)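 500 cells/well; 11-pt dose curve; 48 h, standard incubator; CellTiter-Glo luminescence after 15 min RT; DMSO/empty-well normalization; AUC plus Z-AUC (mean-centered within each line).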

[6] = BET inhibitor-based combinations targeting novel dependencies in MECOM-rearranged (r) AML: OCI-AML3 cell line (AID 2202232); conditions: Potency: OCI-AML3 viability; also: nearly all actives have a fitted effect of over 35% in size; also: potency is read from the fitted curve at half-maximal effect
How it was run: as §1

[7] = BET inhibitor-based combinations targeting novel dependencies in MECOM-rearranged (r) AML: MV-4-11 cell line (AID 2202233); also: nearly all actives have a fitted effect of over 45% in size; also: potency is read from the fitted curve at half-maximal effect
How it was run: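 Cells were plated at 500 per well and exposed to each drug across an 11-point dose range for 48 hr at standard incubator conditions. Viability was read by CellTiter-Glo luminescence, and activity was expressed as AUC and per-cell-line Z-transformed AUC.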

SMILES: CCCCC(=O)N1c2ccccc2NC2=C(C(=O)CCC2)C1c1ccccc1Cl (stereo not drawn)
- activation [1]: -4.77%
- Potency [2]: inactive
- Potency [3]: inactive
- Potency [4]: inactive

SMILES: COc1ccc(CCN(C)CCCOc2nsc(-c3ccccc3)n2)cc1OC
- activation [1]: 13.4%
- Potency [2]: inactive
- Potency [3]: inactive
- Potency [4]: inactive

SMILES: Cn1c(=O)c2c(ncn2Cc2ccc(C(C)(C)C)cc2)n(C)c1=O
- activation [1]: -5.25%
- Potency [2]: inactive
- Potency [3]: inactive
- Potency [4]: inactive

SMILES: C[C@@H]1C(=O)O[C@H]2[C@@H](O)C34[C@H]5C[C@@H](C(C)(C)C)C36[C@@H](OC(=O)[C@@H]6O)O[C@@]4(C(=O)O5)[C@@]12O (stereo partly drawn)
- activation [1]: 5.25%
- Potency [2]: inactive
- Potency [3]: inactive
- Potency [4]: inactive

SMILES: CCCCOc1ccc(-c2cncc(C(=O)NCc3cccnc3N3CCOCC3)c2)cc1Cl
- activation [1]: 7.64%
- Potency [2]: inactive
- Potency [3]: inactive
- Potency [4]: inactive

SMILES: CC(C)NCC(C(=O)N1CCN(c2ncnc3c2C(C)CC3O)CC1)c1ccc(Cl)cc1 (stereo not drawn)
- activation [1]: 0.955%
- Potency [2]: inactive
- Potency [3]: inactive
- Potency [4]: inactive

SMILES: CN1CCOC(c2ccccc2)c2ccccc2C1 (stereo not drawn)
- activation [1]: 0.837% and 6.21%
- Potency [2]: inactive
- Potency [3]: inactive
- Potency [4]: inactive

SMILES: CC(=O)SCC(=O)c1ccc(NS(=O)(=O)c2ccc(OCCCN(C)C)cc2)nc1
- activation [1]: 10%
- Potency [2]: inactive
- Potency [3]: inactive
- Potency [4]: inactive

SMILES: CCc1c(CC(N)=O)c2cc(OCCCP(=O)(O)O)ccc2n1Cc1ccccc1
- activation [1]: 2.86%
- Potency [2]: inactive
- Potency [3]: inactive
- Potency [4]: inactive

SMILES: CCCCNc1nc(N)c2[nH]c(=O)n(Cc3ccc(OCCN(C)C)nc3)c2n1
- activation [1]: -9.55%
- Potency [2]: inactive
- Potency [3]: inactive
- Potency [4]: inactive

SMILES: N#CC(c1ccnc(OCc2ccc(CN3CCOCC3)cc2)n1)c1nc2ccccc2s1 (stereo not drawn)
- activation [1]: 0.477%
- Potency [2]: inactive
- Potency [3]: inactive
- Potency [4]: inactive

SMILES: COC1CCN(c2cccc(-c3cc(NC(C)=O)nc(-n4nc(C)cc4C)n3)n2)CC1
- activation [1]: -8.59%
- Potency [2]: inactive
- Potency [3]: inactive
- Potency [4]: inactive

SMILES: CNC(=O)c1cccc(-c2ccc3c(N4CCOC[C@@H]4C)nc(N4CCOC[C@@H]4C)nc3n2)c1
- activation [1]: 20%
- Potency [2]: inactive
- Potency [3]: inactive
- Potency [4]: inactive
- Potency [5]: 590 nM (active)
- Potency [6]: 263 nM (active)
- Potency [7]: 372 nM (active)

SMILES: COC(=O)N(C)c1c(N)nc(-c2nn(Cc3ccccc3F)c3ncccc23)nc1N
- activation [1]: -15.8%
- Potency [2]: inactive
- Potency [3]: inactive
- Potency [4]: inactive
- viability [5]: 119%
- Potency [6]: inactive
- Potency [7]: inactive

SMILES: COc1cc2nc(N3CCN(C(=O)COc4c(OC)cccc4C(C)C)CC3)nc(N)c2cc1OC
- activation [1]: -11%
- Potency [2]: inactive
- Potency [3]: inactive
- Potency [4]: inactive

SMILES: C[C@@H](N[C@H]1CCCC[C@@H]1NC(=O)c1ccc(Cl)cc1)c1cccc2ccccc12
- activation [1]: 21.5%
- Potency [2]: inactive
- Potency [3]: inactive
- Potency [4]: inactive

SMILES: O=C(N[C@H](Cc1cscn1)C(=O)N[C@@H](CC1CCCCC1)[C@@H](O)[C@@H](O)C1CC1)c1nc2ccccc2[nH]1
- activation [1]: 5.25%
- Potency [2]: inactive
- Potency [3]: inactive
- Potency [4]: inactive

SMILES: COC(=O)C(CC1CCCC1)c1ccc(S(C)(=O)=O)cc1 (stereo not drawn)
- activation [1]: 0.955%
- Potency [2]: inactive
- Potency [3]: inactive
- Potency [4]: inactive

SMILES: Cc1cc(C)c(-n2cc(C)c3c(Cl)nc(C)nc32)c(C)c1
- activation [1]: -3.82%
- Potency [2]: inactive
- Potency [3]: inactive
- Potency [4]: inactive

SMILES: CC1(C)CC(=O)N(CCCCN2CCN(c3ncccn3)CC2)C(=O)C1
- activation [1]: -2.86%
- Potency [2]: inactive
- Potency [3]: inactive
- Potency [4]: inactive

SMILES: O=C1N=C(N2CCOCC2)CN1c1ccc(Cl)cc1
- activation [1]: -6.21%
- Potency [2]: inactive
- Potency [3]: inactive
- Potency [4]: inactive

SMILES: CC1(C)CCC(C)(C)c2cc(C3(c4ccc(C(=O)O)cc4)OCCO3)ccc21
- activation [1]: 2.39%
- Potency [2]: inactive
- Potency [3]: inactive
- Potency [4]: inactive

SMILES: C[C@@H](NC(=O)[C@H](O)c1cc(F)cc(F)c1)C(=O)N[C@@H]1C(=O)N(C)c2ccccc2-c2ccccc21
- activation [1]: -6.21%
- Potency [2]: inactive
- Potency [3]: inactive
- Potency [4]: inactive

SMILES: CC[C@@H](c1ccc(F)c(F)c1)n1c(C(=O)OC)c(-c2ccno2)[nH]c1=S
- activation [1]: -6.68%
- Potency [2]: inactive
- Potency [3]: inactive
- Potency [4]: inactive

SMILES: FC(F)(F)c1nnc2c(Sc3ccccc3)nc3ccc(Cl)cc3n12
- activation [1]: 29.1%
- Potency [2]: inactive
- Potency [3]: inactive
- Potency [4]: inactive

SMILES: C=CC(C)(O)CC[C@@H]1[C@@]2(C)CCCC(C)(C)C2CC[C@@]1(C)O (stereo partly drawn)
- activation [1]: 1.91%
- Potency [2]: inactive
- Potency [3]: inactive
- Potency [4]: inactive

SMILES: O=C(NCCN1CCC(n2c(=O)[nH]c3ccccc32)CC1)c1cc2cc(F)ccc2[nH]1
- activation [1]: 23.9%
- Potency [2]: inactive
- Potency [3]: inactive
- Potency [4]: inactive

SMILES: COc1ccc(CN2CCN(C(=O)CCNC(=O)c3ccc(C(C)(C)C)cc3)CC2)cc1
- activation [1]: -7.16%
- Potency [2]: inactive
- Potency [3]: inactive
- Potency [4]: inactive

From PubChem BioAssay (NCATS)
